For 6 molecules, max CPE inhibition results are on record in PubChem BioAssay AID2419 (Southern Research Specialized Biocontainment Screening …, 2010).

The experiment can be described thus: West Nile virus cytopathic effect inhibition, cell-based (AID 2419). Conditions: West Nile virus-infected cells, stronger effect = higher value; at 200 µM unless noted. A general note: Damage to the host cells serves as the signal in cytopathic effect assays.

Potency and affinity values are given separately. Unmarked numbers belong to inactive results. No rule for the calls is given here.

Turning to `Cc1cc(OC(=O)c2c(F)cccc2F)n(Cc2ccccc2)n1`, the max CPE inhibition is 1.92%.

In the case of `O=C(CSc1nc2ccccc2c(=O)n1-c1ccc(F)cc1)Nc1ccc2c(c1)CCC2`, the max CPE inhibition is 29.6% [at 100 µM].

For `O=C(CSc1nc2cccc(I)c2c(=O)n1-c1ccccc1)Nc1ccc2c(c1)CCC2`, the max CPE inhibition is 3.08%.

Consider `OC1c2c(F)cccc2N=C2CCCN21` (stereo unspecified), for which the max CPE inhibition was 0.91% [at 0.39 µM].

For the molecule `OC1c2cc(Br)ccc2N=C2CCCCCN21` (stereo unspecified), the max CPE inhibition is 6.41% [at 0.78 µM].

Consider `OC1c2c(F)cccc2N=C2CCCCCN21` (stereo unspecified), for which the max CPE inhibition is 1.99% [at 0.39 µM].
